According to PubChem BioAssay (NCATS):
Records with an inconclusive call do not appear. The source made the active and inactive calls. Calls follow the shape of the dose curve; as a rule, active = well fitted inhibition curve with a large enough effect; inconclusive = small, poorly fitted or top-dose-only effect; inactive = flat fitted curve, though single readings scatter.

Columns and labels:
Assay in all cases: qHTS profiling for inhibitors of Plasmodium falciparum proliferation (AID 504749); also: nearly all actives have a fitted effect of over 60% in size
Details in all cases: P. falciparum in erythrocytes, SYBR Green DNA, 72 h; series mostly up to 28.7 µM
[1] = tested on: 3D7
Procedure, shortened: (§1)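 Infected RBCs, 0.3% parasitemia/2.5% Hct final; cpd 72 h, 37 C, 5% CO2; lysis buffer with saponin/triton/SYBR Green I, o/n RT dark; FI 485/535; norm. to artemisinin (0.29 uM) and DMSO.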

[2] = tested on: 7G8
Procedure, shortened: as §1

[3] = tested on: AA1029
Procedure, shortened: as §1

[4] = tested on: AS120
Procedure, shortened: as §1

[5] = tested on: ATS189
Procedure, shortened: as §1

[6] = tested on: ATS95
Procedure, shortened: as §1

[7] = tested on: C2A
Procedure, shortened: as §1

[8] = tested on: CP185
Procedure, shortened: as §1

[9] = tested on: CP192
Procedure, shortened: as §1

[10] = tested on: CP191
Procedure, shortened: as §1

Measured: Potency
Potency is read from the fitted curve at half-maximal effect.

O=c1[nH]cnc2c1ncn2[C@H]1CC[C@@H](CO)O1
active: [2] 10 µM
not listed: [10]
inactive: all other assays above

CCCCCN(C)CCC(O)(P(=O)(O)O)P(=O)(O)O
inactive: all assays above

CC(=O)O[C@]1(C(C)=O)CC[C@H]2[C@@H]3C=C(Cl)C4=CC(=O)[C@@H]5C[C@@H]5[C@]4(C)[C@H]3CC[C@@]21C
active: [2] 11.2 µM
inactive: [5] | [8]

COc1ccc(Cc2nccc3cc(OC)c(OC)cc23)cc1OC
not listed: [1]
inactive: all other assays above

CCCCC1C(=O)N(c2ccccc2)N(c2ccccc2)C1=O
inactive: [2]

O=C1NC(=O)C(c2ccccc2)(c2ccccc2)N1
inactive: all assays above

Cc1cccc(C)c1OCC(C)N (stereo not drawn)
inactive: [1] | [5] | [7] | [8] | [9]

Clc1ccc(Cn2c(CN3CCCC3)nc3ccccc32)cc1
active: [2] 3.16 µM
inactive: all other assays above

CCN(CC)C(=O)c1ccc(O)c(OC)c1
inactive: all assays above

CCOC(=O)O[C@]1(C(=O)OCCl)CC[C@@H]2[C@H]3CCC4=CC(=O)C=C[C@]4(C)[C@@H]3[C@@H](O)C[C@@]21C
not listed: [2]
inactive: all other assays above

CCCNC(=O)NS(=O)(=O)c1ccc(Cl)cc1
inactive: all assays above

O=C(O)c1cc(-c2ccccc2)nc2ccccc12
inactive: all assays above

O=C(NCCN1CCOCC1)c1ccc(Cl)cc1
inactive: all assays above

O=C1Nc2ccc(Cl)cc2C(C#CC2CC2)(C(F)(F)F)O1 (stereo not drawn)
active: [2] 11.2 µM
not listed: [4]
inactive: all other assays above

CC(=O)N[C@@H](CS)C(=O)O
inactive: all assays above

CN(C)CCC(c1ccccc1)c1ccccn1 (stereo not drawn)
active: [2] 5.62 µM
inactive: [1] | [4] | [5] | [7] | [10]

O=C(O)Cc1cccc2ccccc12
inactive: all assays above

CC1=C(/C=C/C(C)=C/C=C/C(C)=C/C(=O)Nc2ccc(O)cc2)C(C)(C)CCC1
active: [2] 8.91 µM | [4] 10 µM | [5] 7.94 µM | [10] 7.94 µM | [9] 9.53 µM

COCCCCC(=NOCCN)c1ccc(C(F)(F)F)cc1
inactive: [9]

Cc1cnc(C(=O)O)c[n+]1[O-]
inactive: all assays above

NCCS
inactive: all assays above

O=C(O)c1c(Cl)c(Cl)c(Cl)c(Cl)c1-c1c2cc(I)c(=O)c(I)c-2oc2c(I)c(O)c(I)cc12
inactive: all assays above

CC/C(=C(\c1ccccc1)c1ccc(OCCN(C)C)cc1)c1ccccc1
inactive: [9]
active: [2] 12.6 µM

NC(N)=Nc1nc(CSCC/C(N)=N/S(N)(=O)=O)cs1
inactive: all assays above

COc1ccccc1N1CCN(CCCNc2cc(=O)n(C)c(=O)n2C)CC1
inactive: all assays above

C[N+](C)(C)CCCCCC[N+](C)(C)C
inactive: all assays above

CCN(CC)CCNC(=O)c1ccc(N)cc1
inactive: all assays above

O=C1NCC2(CCN(CCc3ccccc3)CC2)O1
inactive: all assays above

CC(=O)CCCCn1c(=O)c2c(ncn2C)n(C)c1=O
inactive: all assays above

CC(=O)c1ccc(S(=O)(=O)NC(=O)NC2CCCCC2)cc1
inactive: all assays above

CCN1CCC[C@H]1CNC(=O)c1cc(S(N)(=O)=O)ccc1OC
inactive: all assays above

C[C@@H](O)[C@H]1C(=O)N2C(C(=O)O)=C(S[C@@H]3CN[C@H](C(=O)N(C)C)C3)[C@H](C)[C@H]12
inactive: all assays above

CCN(CC)CCOC(=O)c1ccc(N)cc1
inactive: all assays above

CC1(C)O[C@H]2C[C@@H]3[C@H]4CCC5=CC(=O)C=C[C@]5(C)[C@@]4(F)[C@@H](O)C[C@]3(C)[C@]2(C(=O)CO)O1
active: [2] 8.91 µM
not listed: [4]
inactive: all other assays above
